# Bioassay records as filed in PubChem BioAssay.
# Mdm2 MdmX PPI – inhibitors of human Mdm2/MdmX interaction; SaOS-2 split-luciferase Mdm2/MdmX complementation, luminescence; 330,000 compounds, 3% hits; O15151+Q00987; inhibition, % at 8 µM;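 active means inhibition of at least 50% at 8 µM in the primary screen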
# Target sequence (O15151 whole entry, looked up): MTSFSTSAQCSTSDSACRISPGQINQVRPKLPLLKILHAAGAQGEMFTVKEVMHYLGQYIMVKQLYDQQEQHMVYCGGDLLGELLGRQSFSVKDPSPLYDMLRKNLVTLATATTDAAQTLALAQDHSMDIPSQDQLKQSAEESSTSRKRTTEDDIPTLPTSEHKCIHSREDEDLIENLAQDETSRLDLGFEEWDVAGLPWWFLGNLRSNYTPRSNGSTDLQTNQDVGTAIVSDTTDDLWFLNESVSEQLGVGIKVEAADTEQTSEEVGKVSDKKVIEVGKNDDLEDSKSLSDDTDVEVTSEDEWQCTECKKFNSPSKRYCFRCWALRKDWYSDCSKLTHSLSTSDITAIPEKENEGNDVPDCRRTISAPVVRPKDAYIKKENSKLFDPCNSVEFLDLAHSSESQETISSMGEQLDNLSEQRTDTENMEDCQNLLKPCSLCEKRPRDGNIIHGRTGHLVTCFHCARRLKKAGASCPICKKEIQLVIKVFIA
# Target sequence (Q00987 whole entry, looked up): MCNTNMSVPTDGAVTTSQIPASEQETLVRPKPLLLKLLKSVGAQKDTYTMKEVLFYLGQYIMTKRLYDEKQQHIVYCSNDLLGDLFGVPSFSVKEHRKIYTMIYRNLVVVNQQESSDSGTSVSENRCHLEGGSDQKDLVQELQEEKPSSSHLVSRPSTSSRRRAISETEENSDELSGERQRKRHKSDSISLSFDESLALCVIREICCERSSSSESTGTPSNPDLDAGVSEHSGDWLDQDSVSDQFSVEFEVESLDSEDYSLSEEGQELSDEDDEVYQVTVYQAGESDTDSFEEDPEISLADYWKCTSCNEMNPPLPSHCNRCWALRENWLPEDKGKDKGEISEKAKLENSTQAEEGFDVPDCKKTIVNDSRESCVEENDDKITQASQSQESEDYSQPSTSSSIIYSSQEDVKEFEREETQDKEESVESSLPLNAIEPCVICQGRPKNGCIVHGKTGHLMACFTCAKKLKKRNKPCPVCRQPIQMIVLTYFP
# tim10-1 inh – tim10-1 yeast growth inhibition; S. cerevisiae tim10-1 ts strain growth, BacTiter-Glo, 24 h; inhibition, % at 20 µM; 330,000 compounds, 2.2% hits;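 active means inhibition of at least 40%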;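 further: mutant grown at 25 °C; 0% = DMSO wells with yeast and 100% = wells holding no yeast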
# TIM10 inh – inhibits growth of TIM10 yeast strain | S. cerevisiae TIM10 strain growth, BacTiter-Glo luminescence, 24 h | inhibition, % at 10 µM | 330,000 compounds, 1.4% hits | AID 463195;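 active means inhibition of 40% or more at the single tested concentration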;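 further: wild-type TIM10 isogenic control strain grown at permissive 25 °C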
# MPTP inh – blocks calcium-induced mitochondrial swelling; isolated mouse mitochondria, Ca2+ swelling absorbance, 30 min; inhibition, % at 10 µM; 360,000 compounds, 1.4% hits;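 active means inhibition of 50% or more, scaled per plate between neutral and stimulator controls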;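 further: 0% = DMSO wells given calcium and 100% = 1 mM EGTA wells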
# tim23-1 inh – inhibits growth of tim23-1 mutant yeast; S. cerevisiae tim23-1 growth, BacTiter-Glo luminescence, 24 h; inhibition, % at 20 µM; 330,000 compounds, 1.3% hits; AID 463212;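 active means growth inhibition of the mutant yeast at or above 50%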;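 further: temperature-sensitive mutant grown at 25 °C; plate controls were DMSO-treated mutant yeast for no effect and medium wells lacking yeast for full effect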
# Mdm2 MdmX conf – human Mdm2/MdmX binding inhibition, confirmed | AID 489028 | 10,000 compounds, 55% hits | inhibition, % at 8 µM | shares compounds with Mdm2 MdmX PPI | luminescent assay; in the data active means inhibition above about 40%
# Full FLuc ctr – counter-screen for Mdm2/MdmX inhibitors: full-length luciferase. 6,200 compounds, 77% hits. SaOS-2 full-length luciferase counterscreen, luminescence. shares compounds with Mdm2 MdmX PPI. inhibition, % at 8 µM;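 active means mean inhibition at 8 µM reaching about 37%, which flags the compound as non-specific, limit read from the data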;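 further: p53-null SaOS-2 cells with luciferase driven by a doxycycline-inducible promoter; compound on cells about two nights before reading with doxycycline added after day one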
# The depositor's hits bear a star; . = not tested or not shown. In the library only some 6.3% were active in any assay of this set; here they are far more common.
SMILES,Mdm2 MdmX PPI,tim10-1 inh,TIM10 inh,MPTP inh,tim23-1 inh,Mdm2 MdmX conf,Full FLuc ctr
COc1ccc2c(c1)C(=O)N(c1ccc(C)cc1C)C(=O)C2,-8,22,-4,1,45,.,.
CCN(CC)CCn1nc2c3c(cccc3c1=O)-c1ccccc1-2,83*,3,-1,0,-31,83*,20
Nc1[nH]c(C(=O)c2ccccc2)c(-c2ccc(F)cc2)c1C(=O)NCc1ccccc1,.,.,.,3,.,.,.
CC(=O)N1CCc2cc(S(=O)(=O)N3c4ccccc4CC3C)ccc21 (centres undefined),61*,5,0,4,-4,54*,58*
COc1cc(C(C)=O)ccc1OCC(=O)OC(C)C(=O)c1ccc(F)cc1 (centres undefined),13,-11,-7,-1,-5,.,.
CN[C@H]1CCc2cc(OC)c(OC)c(OC)c2-c2ccc(N(C)CC(OC)OC)c(=O)cc21,71*,13,-4,1,8,49*,66*
Cc1cccc(C)c1NC(=O)C1c2ccccc2OCC(=O)N1Cc1ccccc1 (centres undefined),.,.,.,0,.,.,.
CSc1nc(Sc2ccccc2Cl)c2ccccc2n1,53*,3,6,5,5,46*,55*
COCCCNC(=O)C[C@H]1C[C@H](C(=O)N2CCOCC2)[C@@]2(CCC3CCCC3)c3[nH]c4cc(CCC(=O)N(C)C)ccc4c3CCN2C1=O,-6,16,-9,-1,32,.,.
CCN1C(=O)c2cccc3c(NC(=O)C4CCCCC4)ccc1c23,55*,-21,-6,0,-6,24,.
COc1ccc(NC(=O)C2Cc3c(-c4cccc(F)c4)ccnc3O2)cn1 (centres undefined),.,.,.,0,.,.,.
CCc1nc2ccc(C(=O)NCCOc3ccc(OC)cc3)cn2c1N(CC)CCOC,.,.,.,0,.,.,.
CCCC(=O)N1CCC1(C)C(=O)Nc1scc(C)c1C#N (centres undefined),.,.,.,0,.,.,.
CCOc1ccccc1CNC(=O)c1cc2oc3ccccc3c2n1CC,93*,37,4,1,20,89*,26
COc1cc(OC)c2c(-c3cccc(-c4ccc(N(C)C)cc4)c3)cc(=O)oc2c1,67*,-21,-33,0,19,56*,103*
O=C(NCC1CCCO1)c1cc2c([nH]c3ccccc32)c(-c2cccc(Cl)c2)n1 (centres undefined),87*,27,18,3,39,46*,60*
OCc1ccccc1-c1ccc2nncn2c1,.,.,.,0,.,.,.
Cc1ccc(Sc2c([N+](=O)[O-])c(=O)n(C)c3ccccc23)cc1,51*,12,15,-2,20,14,.
CCCOc1c(OC)cccc1C1CC(=O)Nc2cc3c(cc21)OCO3 (centres undefined),55*,21,-9,-3,27,51*,68*
CC(=O)NCCNc1nc2cc(-c3ccc4c(ccn4C)c3)sc2c(=O)n1C,.,.,.,0,.,.,.
CCOC(=O)CNC(=O)c1ccc(Cl)s1,15,2,-21,-1,10,.,.
O=C(Nc1ccc(F)c(Cl)c1)Nc1nnc([C@@H]2O[C@H](CO)[C@@H](O)[C@H]2O)s1,.,.,.,-2,.,.,.
COC(=O)N(C)C[C@@H]1OCc2cnnn2CCCC(=O)N([C@H](C)CO)C[C@@H]1C,.,.,.,1,.,.,.
Cc1csc2nc(COC(=O)c3ccc(Cl)c([N+](=O)[O-])c3)cc(=O)n12,89*,-14,-18,-1,5,8,.
O=C(NC(=S)Nc1ccc(N2CCN(C(=O)c3ccccc3)CC2)cc1)c1cccs1,51*,21,16,-1,5,29,.
O=c1ccc(-c2ccccc2)nn1Cc1ccc(Cl)cc1,.,.,.,0,.,.,.
CCCCCCNC(=O)c1cn(CC)c2cc(N3CCN(C)CC3)c(F)cc2c1=O,51*,17,5,1,20,28,.
COc1ccc(-c2cc(C(=O)N(C)Cc3nc4ccccc4c(=O)[nH]3)c3ccccc3n2)cc1OC,52*,1,5,0,6,12,.
